Screening data as filed in PubChem BioAssay.
This is a sample that favours compounds with a hit; in the whole collection about 1.2% have one here.
LRH-1 inv ag = suppresses constitutive activity of human LRH-1; inhibition, % at 3.6 µM; actives 0.13% (n = 360,000); HEK293T StAR-luciferase reporter, LRH-1 transfected, 24 h; O00482; AID 602396;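 active means inhibition above the mean inhibition of all tested compounds plus 3 SD, cut at about 73% in these data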;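 further: 0% = DMSO wells and 100% = reporter-only cells lacking LRH-1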
SRC2 inh = inhibits human steroid receptor coactivator 2. inhibition, % at 9 µM. actives 0.17% (n = 370,000). AID 651957. HEK293 GAL4-SRC2 luciferase reporter, luminescence;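 active means inhibition above the mean inhibition of all tested compounds plus 3 SD, set per campaign, cut at about 52% in these data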;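 further: 0% = DMSO treated cells and 100% = cells given Gossypol at 36 µM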
NCOA1 inh = human NCOA1 inhibition; HEK293 GAL4-SRC1 luciferase reporter, luminescence; actives 0.12% (n = 360,000); inhibition, % at 3.6 µM;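 active means inhibition above the campaign mean plus 3 SD, with each screening campaign given its own cutoff, cut at about 60% in these data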;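 further: 0% = DMSO treated cells and 100% = gossypol at 36 µM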
COUP-TFII inh = NR2F2 (human) inhibition, primary screen; actives 0.7% (n = 370,000); P24468; HEK293T NGFI-A luciferase reporter, luminescence; inhibition, % at 8.6 µM;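 active means inhibition above a per-plate cutoff, mean inhibition of test wells between control levels plus 3 SD, cut at about 38% in these data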;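 further: cells cotransfected with COUP-TFII expression vector driving the NGFI-A reporter; 0% = median of COUP-TF2 test wells and 100% = reporter-only cells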
NCOA3 inh = inhibitors of human steroid receptor coactivator 3 (SRC3); actives 0.17% (n = 360,000); Q9Y6Q9; inhibition, % at 3.6 µM; HEK293 GAL4-SRC3 luciferase reporter, luminescence;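 active means inhibition above a per-campaign cutoff, the mean of all compounds plus 3 SD, cut at about 60% in these data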;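 further: 0% = DMSO-treated cells and 100% = gossypol-treated cells at 36 µM; higher means less SRC3-driven luciferase light from the GAL4 reporter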
Target sequence (Q9Y6Q9 whole entry, looked up, the tested form may be a part): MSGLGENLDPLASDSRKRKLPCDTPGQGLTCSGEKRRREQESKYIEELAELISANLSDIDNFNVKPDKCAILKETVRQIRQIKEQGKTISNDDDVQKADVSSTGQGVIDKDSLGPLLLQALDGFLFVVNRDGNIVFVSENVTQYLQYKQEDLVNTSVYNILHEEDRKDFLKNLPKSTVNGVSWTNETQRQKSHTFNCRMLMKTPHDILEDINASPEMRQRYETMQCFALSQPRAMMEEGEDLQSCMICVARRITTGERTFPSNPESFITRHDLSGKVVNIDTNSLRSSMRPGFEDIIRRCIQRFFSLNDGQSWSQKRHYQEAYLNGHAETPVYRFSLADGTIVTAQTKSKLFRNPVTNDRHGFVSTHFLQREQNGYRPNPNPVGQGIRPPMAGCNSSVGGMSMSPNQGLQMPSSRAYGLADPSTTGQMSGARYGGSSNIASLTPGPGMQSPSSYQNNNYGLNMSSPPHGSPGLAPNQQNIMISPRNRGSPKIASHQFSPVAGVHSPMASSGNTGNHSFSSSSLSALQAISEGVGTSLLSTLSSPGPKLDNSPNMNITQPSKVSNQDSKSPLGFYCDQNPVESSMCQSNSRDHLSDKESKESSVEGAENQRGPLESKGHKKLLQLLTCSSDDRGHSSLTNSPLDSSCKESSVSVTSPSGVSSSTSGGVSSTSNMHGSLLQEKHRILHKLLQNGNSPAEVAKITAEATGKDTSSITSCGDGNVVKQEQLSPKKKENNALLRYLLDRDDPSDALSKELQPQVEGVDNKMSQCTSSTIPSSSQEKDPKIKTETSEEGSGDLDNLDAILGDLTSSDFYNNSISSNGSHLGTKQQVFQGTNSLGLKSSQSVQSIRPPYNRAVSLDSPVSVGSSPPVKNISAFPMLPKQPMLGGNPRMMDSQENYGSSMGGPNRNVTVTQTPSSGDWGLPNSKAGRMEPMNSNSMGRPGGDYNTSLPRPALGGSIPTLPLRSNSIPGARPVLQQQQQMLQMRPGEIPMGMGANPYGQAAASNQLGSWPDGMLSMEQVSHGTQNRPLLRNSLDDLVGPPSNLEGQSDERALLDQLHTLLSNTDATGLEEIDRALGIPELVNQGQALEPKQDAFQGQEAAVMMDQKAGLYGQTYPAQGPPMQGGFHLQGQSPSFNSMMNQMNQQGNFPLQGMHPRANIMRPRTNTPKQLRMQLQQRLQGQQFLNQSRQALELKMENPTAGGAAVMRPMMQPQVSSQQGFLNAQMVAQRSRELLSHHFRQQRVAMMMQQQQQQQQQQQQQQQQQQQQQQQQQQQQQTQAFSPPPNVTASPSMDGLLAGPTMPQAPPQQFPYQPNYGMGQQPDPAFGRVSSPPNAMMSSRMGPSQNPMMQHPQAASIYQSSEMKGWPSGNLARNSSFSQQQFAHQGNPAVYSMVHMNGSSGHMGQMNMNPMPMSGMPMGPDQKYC
Efflux pump inh = blocks antifungal efflux pumps in multiplex yeast assay | S. cerevisiae Candida pump triplex, Nile Red efflux | inhibition, % at 10 µM | actives 0.44% (n = 330,000);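 active means plate passing quality check with inhibition over a set limit, or well fluorescence over plate mean plus 4 SD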;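 further: Nile Red retained in pooled yeast measured as flow cytometry median fluorescence; 0% = buffer negative control and 100% = Enniatin B positive control; higher means more Nile Red kept so more efflux inhibition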
VP16 Luc counter = inhibits VP16 reporter, flagging COUP-TFII antagonist hits; shares compounds with COUP-TFII inh; HEK293 Gal4-VP16 luciferase reporter, luminescence; inhibition, % at 8.5 µM; actives 25% (n = 2,500); AID 687007; in the data active means inhibition above about 13%
COUP-TFII conf = confirmation of human COUP-TFII (NR2F2) inhibitors. AID 687008. HEK293 NGFI-A luciferase reporter, luminescence. actives 45% (n = 2,500). shares compounds with COUP-TFII inh. inhibition, % at 8.5 µM;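 active means mean inhibition over three repeats above a set limit taken from the earlier primary screen, cut at about 38% in these data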;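 further: 100% = cells given the luciferase reporter alone without the COUP-TF2 vector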
An asterisk follows results filed as active; x = no result shown.

SMILES	LRH-1 inv ag	SRC2 inh	NCOA1 inh	COUP-TFII inh	NCOA3 inh	Efflux pump inh	VP16 Luc counter	COUP-TFII conf
Cc1ccc(C)c(C(O)c2ncc(-c3ccccc3F)[nH]2)c1 (centres undefined)	7	-13	-4	8	-4	x	x	x
Cc1ccc(NC(=O)COC(=O)c2cccnc2)cc1	15	-5	-20	-3	5	0	x	x
COc1ccc(-c2cc3nc(NCc4ccc(N(C)C)cc4)n(C)c(=O)c3s2)cc1OC	17	-10	12	39*	7	x	-21	56*
O=S(=O)(/C=C/C=C/S(=O)(=O)c1ccccc1)c1ccccc1	28	50	-191	51*	-92	x	49*	72*
CCCCCCCn1c2c(c(=N)c3ccccc31)CCC2	79*	9	40	74*	64*	0	25*	75*
COc1ccc(CNC(=O)CCSc2ccc(F)cc2)cc1OC	1	-37	12	1	-6	0	x	x
CC1CC(=O)N(CC(=O)NCc2ccco2)c2ccccc2S1 (centres undefined)	6	19	-11	-12	6	0	x	x
Cc1ccc(C(=O)O/N=C(\N)c2ccccn2)cc1	-16	57*	-22	57*	-62	0	-157	-110
Cc1ccc(C)c(S(=O)(=O)NCc2ccncc2)c1	11	28	1	43*	11	0	-3	17
O=C(NCc1cccnc1)c1cc(C2CCCCN2C(=O)c2ccccc2)on1 (centres undefined)	-19	1	2	0	-10	x	x	x
CCc1cc(C(=O)NC2CCCc3c2cnn3-c2cccc(C)c2C)n(C)n1 (centres undefined)	x	12	x	64*	x	0	9	66*
Cc1ccc(C2(c3ccc(C)cc3)CC2C(=O)Nc2ccc([N+](=O)[O-])cc2O)cc1 (centres undefined)	22	0	21	67*	56	0	1	23
COc1ccc(Cl)cc1NC(=O)C/C(C)=N/NC(=O)CCc1ccccc1	15	-7	-8	2	0	0	x	x
Cc1ccc(NC(=O)c2ccc(S(=O)(=O)NCc3cccnc3)cc2)cc1C	-4	-5	-13	-6	-13	0	x	x
O=C(CCCN1C(=O)/C(=C\c2ccccc2)SC1=S)Nc1ccc(O)cc1	2	28	-2	14	1	0	x	x
NC(=O)c1ccsc1NC(=O)COC(=O)c1ccc(Cl)c(N)c1	-10	8	3	6	12	0	x	x
COc1cccc(Cn2c(NCc3ccco3)nc3c2c(=O)n(C)c(=O)n3C)c1	x	22	x	49*	x	0	1	24
O=C1NN(c2ccccc2)C(=O)/C1=C/c1ccc(-c2ccc(C(=O)O)cc2)o1	14	-13	-11	11	1	0	x	x
CC1CCN(S(=O)(=O)c2cc(C(=O)N3CCN(c4ccccc4)CC3)ccc2Br)CC1	2	4	9	47*	0	x	9	45*
CC1(C(=O)NS(=O)(=O)c2cccc(C#N)c2)CCN1C(=O)C1(c2ccc(Cl)cc2)CC1 (centres undefined)	14	-6	-11	-7	7	x	x	x
COc1ccc(-c2cc(C(=O)N3CCCCCC3)c3ccccc3n2)cc1OC	-39	19	2	0	8	x	x	x
COc1ccc(C2CCc3cc4c(cc3C2=NOC(C)=O)OCO4)cc1OC (centres undefined)	4	-2	-11	44*	-30	x	-2	5
COc1cccc(CN(C)C(=O)c2ccc(OCC(=O)Nc3cccc(C(F)(F)F)c3)c(OC)c2)c1	36	24	28	77*	45	0	8	76*
CC1CC(C)(C)Nc2ccc(OC(=O)c3ccco3)cc21 (centres undefined)	6	58*	-5	45*	20	0	18*	36
CCCCN1C(=O)C(=O)N(CC(=O)N2CCN(c3ccccc3)CC2)C1=O	3	3	-7	6	2	0	x	x
SMILES	LRH-1 inv ag	SRC2 inh	NCOA1 inh	COUP-TFII inh	NCOA3 inh	Efflux pump inh	VP16 Luc counter	COUP-TFII conf
COc1ccc(CNc2ncnc3sccc23)cc1	34	32	8	49*	28	0	1	39*
CCO/C=C/C(O)(CNC(=O)COc1ccccc1F)C(F)(F)F (centres undefined)	-2	-2	-5	9	-6	0	x	x
CCn1c(C)nc2cc(C(=O)NN=Cc3ccccc3OC(F)F)ccc21	-85	-38	-50	-37	-26	0	x	x
Cc1nnsc1C(=O)NC1CCCc2c1cnn2-c1ccccc1F (centres undefined)	41	15	2	45*	-16	-2	0	45*
COc1ccc(C(=O)Nc2ccc(C)c(S(=O)(=O)N3CCCCCC3)c2)cc1	7	7	16	46*	5	0	0	20
O=C(Cn1ncc2c(=O)oc3ccccc3c21)N1CCCc2ccccc21	4	-1	-3	-6	15	0	x	x
O=C(O)c1cccc(CSc2nnc(COc3ccccc3)o2)c1	-9	45	6	41*	-13	0	35*	18
CN(C)c1ccc(N2[C@@H](CC(=O)O)c3cc(C(F)(F)F)ccc3S2(=O)=O)cc1	-20	-10	3	3	8	0	x	x
O[C@@H]1CN(Cc2ccc(-n3cccn3)cc2)CC[C@H]1N1CCN(c2ccccc2F)CC1	27	10	7	49*	-9	0	9	36
O=C(O)c1cccc(CSc2nnc(-c3ccc(Cl)cc3)o2)c1	-2	55*	-4	40*	0	0	37*	9
COc1ccc(N=C2SCC(=O)N2CCc2ccc(OC)c(OC)c2)cc1	1	7	1	-23	20	0	x	x
CC(=O)N/C(=C\c1ccccc1)C(=O)Nc1ccccc1C	-7	-11	-4	-3	13	0	x	x
CCc1nc2ccccc2c(C(=O)OCC(=O)Nc2cccc(S(=O)(=O)N3CCOCC3)c2)c1C	10	4	7	65*	39	0	11	30
CC1(C)COC(Cc2ccccc2)=N1	3	-23	-7	-4	3	x	x	x
CCOC(=O)c1cc2c(=Cc3ccc(N(C)C)cc3)c3ccccc3n2[n+]1C	73*	-25	43	58*	52	x	21*	49*
CC(C)c1ccc(CC(=O)N2CCC2(C)C(=O)NCC(C)(C)C)cc1 (centres undefined)	11	19	7	3	1	x	x	x
O=C(N/N=C/c1sc(N2CCOCC2)nc1-c1ccccc1)c1cccc(S(=O)(=O)N2CCOCC2)c1	75*	6	66*	54*	72*	0	0	50*
COc1cccc(/C=N/Nc2cc(-n3nc(C)cc3-c3ccccc3)ncn2)c1O	1	12	5	-8	39	0	x	x
